High-throughput results from PubChem.
The list is not random: actives were taken first. Their share in the collection is about 7.3%.
Luc counter – counter-screen: inhibitors of Kinase-Glo firefly luciferase; Kinase-Glo luciferase, ATP luminescence, 8 min; AID 1379; 200,000 tested, 0.28% active; Potency, µM (series often up to 38.3 µM), hits mostly inhibitors; Q27757; further: nearly all actives have a fitted effect of over 60% in size
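Luminescence was the read-out, taken after 8-minute incubation at ambient temperature. Luciferase turned over luciferin with 10 uM ATP in imidazole pH 7.2 buffer containing KCl, MgCl2, Tween 20 and BSA.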
FLuc counter – counter-screen for miR-21 project: firefly luciferase inhibitors or activators | P08659 | purified FLuc, Km substrates, luminescence inhibition | Potency, µM (highest dose often 57.5 µM), actives largely listed as inhibitors | 360,000 tested, 6.9% active | AID 588342; further: nearly all actives have a fitted effect of over 55% in size
Target sequence (P08659 whole entry, looked up): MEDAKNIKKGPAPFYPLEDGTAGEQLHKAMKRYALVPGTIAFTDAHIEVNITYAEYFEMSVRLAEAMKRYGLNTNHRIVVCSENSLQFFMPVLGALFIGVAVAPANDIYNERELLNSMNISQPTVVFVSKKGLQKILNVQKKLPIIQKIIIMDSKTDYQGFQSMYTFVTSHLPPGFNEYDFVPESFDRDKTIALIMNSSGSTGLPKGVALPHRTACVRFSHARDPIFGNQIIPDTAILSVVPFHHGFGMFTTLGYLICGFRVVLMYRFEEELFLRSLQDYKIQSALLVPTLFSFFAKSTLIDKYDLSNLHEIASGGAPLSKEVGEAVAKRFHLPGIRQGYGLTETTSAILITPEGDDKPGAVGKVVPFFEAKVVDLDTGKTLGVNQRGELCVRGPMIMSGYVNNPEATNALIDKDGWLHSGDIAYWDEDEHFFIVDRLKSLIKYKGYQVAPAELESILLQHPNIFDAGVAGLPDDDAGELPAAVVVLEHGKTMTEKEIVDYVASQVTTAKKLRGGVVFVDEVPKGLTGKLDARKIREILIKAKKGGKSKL
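Biochemical qHTS of compounds, final roughly 60 µM downward over six points, against 10 nM purified firefly luciferase using Km concentrations of substrates (10 uM D-luciferin, 10 uM ATP) in Tris acetate pH 7.5 buffer; luminescence output.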
Rab9 promoter act – activators of Rab9 promoter. Potency, µM (titrated, usually from 9.22 µM), most hits filed as activators. 320,000 tested, 2.8% active. Huh7 Rab9 promoter-luciferase reporter, luminescence, 24 h; further: nearly all actives have a fitted effect of over 60% in size
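Luminescence read-out: Huh7 cells stably expressing Rab9-luciferase, treated 24 h with compound at 37 °C, then lysed with luciferase reagent for 10 min at ambient before reading.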
SMN2 splice up – increases expression of the SMN2 splice variant; HEK293 SMN2-luciferase splicing reporter, luminescence, 30-36 h; Potency, µM (top dose mostly 46.1 µM), hits mostly activators; 210,000 tested, 2.8% active; further: nearly all actives have a fitted effect of over 55% in size
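qHTS luciferase splicing reporter: luminescence rises when SMN2 exon 7 is included in transfected HEK293 cells. Compound exposure lasted 30-36 h at 37C, with 4.5 mM final sodium butyrate as control, followed by a ONE-Glo read.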
ELG1 genotoxic – genotoxicity induction in ELG1-luciferase HEK293T cells | HEK293T ELG1-luciferase reporter, luminescence, 16 h | 330,000 tested, 1.3% active | AID 504466 | Potency, µM (series often up to 46 µM), hits mostly activators; further: nearly all actives have a fitted effect of over 60% in size
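After overnight (16 hr) compound treatment at 37 °C, ELG1-luciferase HEK293T cells were lysed with ONE-Glo; luminescence quantified 30 min later at room temperature.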
NPC1 prom act – activators of NPC1 promoter; Huh7 NPC1 promoter luciferase reporter, 24 h; Potency, µM (doses to about 9.22 µM), usual class: activators; 320,000 tested, 2.4% active; further: nearly all actives have a fitted effect of over 60% in size
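NPC1 promoter–luciferase Huh7 cells; 24 h compound; luminescence.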
A number is an active result; n = inactive; u = inconclusive; x = no result given; [ ] = dose if it differs, or a comment. The call rests on the fitted dose curve; in most records, active means well fitted curve in the direction sought with a large enough effect; inconclusive means small, poorly fitted or top-dose-only effect, or another doubt; inactive means no such curve, though single readings can be large; an effect the other way counts as inactive or inconclusive.

SMILES	Luc counter	FLuc counter	Rab9 promoter act	SMN2 splice up	ELG1 genotoxic	NPC1 prom act
COc1ccccc1C(=O)Nc1ccc2c(c1)nc1n2CCSC1	n	3.01µM	1.78µM	22.4µM	u	u
O=C(Cn1nnc2ccccc21)NCc1ccccc1	n	13µM	3.2µM	11µM	7.3µM	2.2µM
CC(CCn1cccn1)NC(=O)c1cc(COc2ccc(F)cc2Cl)on1 (centres undefined)	x	16.9µM	n	x	n	n
COCCN(C(=O)Cc1cccs1)C(C(=O)NC1CCCC1)c1cc(OC)c(OC)c(OC)c1 (centres undefined)	n	4.78µM	u	x	u	u
CCOc1ccc(NC(=O)c2[nH]c(C)c(C(C)=O)c2C)cc1	x	15µM	u	x	u	u
CCN1CCN(c2ccc(NC(=O)c3ccco3)cc2)CC1	x	26.9µM	u	x	u	u
Cc1ccccc1NC(=S)NNC(=O)c1ccncc1	n	n	n	n	n	n
Cc1cc(C(=O)COC(=O)c2ccccc2NCCO)c(C)n1CC1CCCO1 (centres undefined)	x	1.5µM	u	x	u	u
CN(C)c1ccc(-c2nccc(NCCN3CCOCC3)n2)cc1	n	x	x	n	x	x
O=C(/C=C/c1ccccc1)NNc1ccc(Cl)cc1	n	n	n	n	n	n
CCOc1ccc(C(=O)NCCc2csc(-c3ccc(C(F)(F)F)cc3)n2)cc1OCC	x	n	x	x	x	x
O=C(NCCc1c[nH]c2ccccc12)c1cnc2n(c1=O)CCS2	n	u	4.5µM	u	n	u
CCOC(=O)Cc1csc(NC(=S)NC(=O)c2ccc(Cl)cc2)n1	n	12µM	n	n	n	n
N#CCn1nnc(-c2ccc3c(c2)OCO3)n1	x	u	n	x	u	n
COc1ccc(-c2nn(C)c3sc(C(=O)Nc4cccc(F)c4)cc23)cc1OC	x	n	x	x	x	x
COCCNc1cc(C)nc2cc(-c3ccc(C)cc3)nn12	n	6µM	u	n	u	u
COc1cccc(/C=N/N2C(=O)CSC2=S)c1O	n	26.9µM	n	n	n	n
Cn1cccc1C(=O)OCc1cc(Cl)cc2c1OCOC2	n	13µM	u	n	u	u
Cc1c(/C=C/C(=O)c2cccs2)cnn1C	n	9.5µM	u	n	21µM	u
Cc1ccc(C(=O)CSc2nnc(COc3cccc(C)c3)o2)cc1	n	n	n	u	n	n
O=C(COC(=O)c1cc2ccccc2cc1O)c1ccccc1	x	27µM	n	x	u	n
COC(=O)Nc1ccc(SCC(=O)c2ccccc2)cc1	n	19µM	u	n	n	n
Cc1ccc(C)c(CN2C(=O)c3ccccc3S(=O)(=O)c3ccc(C(=O)N(C)C4CCCCC4)cc32)c1	x	n	x	n	x	x
Cc1ccc(-n2ncc3c(N(CCO)Cc4ccccc4)ncnc32)cc1	x	10.7µM	x	x	x	x
O=C(/C=C\c1ccc(-c2cccc([N+](=O)[O-])c2)o1)N1CCOCC1	n	u	3.5µM	x	u	u
SMILES	Luc counter	FLuc counter	Rab9 promoter act	SMN2 splice up	ELG1 genotoxic	NPC1 prom act
Cc1csc(NC(=O)CSc2nnc(-c3ccncc3)o2)n1	n	n	u	3.2µM	n	n
COc1ccc(CCNC(=O)C(=O)NCC(c2ccc3c(c2)OCO3)N2CCOCC2)cc1 (centres undefined)	x	n	x	x	x	x
CC1=C/C(=N/O)C([C@H]2C=C(C)CC(C)(C)[C@@H]2O)C(C)(C)C1 (some centres undefined)	n[7.66 µM]	x	x	n[9.22 µM]	x	x
O=C(NCc1cccs1)Nc1cccs1	n	u	n	n	n	n
Cc1cccc(N2CC(c3nc4ccc(C)cc4[nH]3)CC2=O)c1 (centres undefined)	x	n	x	n	x	x
COc1cc(NC(=O)C2CCCCC2)c(OC)cc1NC(=O)c1ccco1	n	n	u	n	n	n
Cc1cc(C(=O)COc2cccnc2[N+](=O)[O-])c(C)n1Cc1cccs1	n	24µM	n	n	u	n
COc1ccc(OC)c(/C=N/NC(=O)c2ccc(=O)[nH]n2)c1	x	n	n	x	n	n
Cc1ccc2oc(-c3cccc(NC(=O)Cc4cccs4)c3)nc2c1	n	n	n	n	n	n
COc1ccccc1NC(=O)Nc1sccc1-c1nc2ccccc2s1	x	u	n	x	n	n
c1ccc(Nc2nc3ccccc3[nH]2)nc1	n	24µM	3.5µM	u	u	u
COc1cccc(NC(=O)C(=O)NCCCN2CCCC2=O)c1	x	19µM	n	x	u	u
C/C=C/C1=Cc2ccccc2C(C(C(=O)OC)C(=O)OC)N1C(=O)OC (centres undefined)	n	x	x	n	x	x
COc1ccc2nc(NC(=O)c3cc(=O)c4cc(C)c(C)cc4o3)sc2c1	x	n	x	n	x	x
Cc1ccc(/C=C2\SC(=O)N(CCNC(=O)C3CSC4(C)CCC(=O)N34)C2=O)cc1 (centres undefined)	x	19µM	n	x	n	n
CCc1ccccc1NC(=O)Cn1cc2c(n1)CCC(C)C2 (centres undefined)	x	n	x	n	x	x
Cc1ccccc1CCN(C(=O)CN1C(=O)c2ccccc2S1(=O)=O)C(C(=O)NCC1CCCO1)c1ccncc1 (centres undefined)	n	n	n	n	n	n
CCOC(=O)N1CCC(NC(=O)c2cnn(-c3ccc(C)cc3)c2-n2cccc2)CC1	x	n	x	x	x	x
Fc1ccc(Cc2cn3cc(-c4ccccc4)nc3s2)cc1	x	0.107µM	x	2µM	x	x
Cc1cc(C(=O)Nc2cccc(-c3ccc(N4CCOCC4)nn3)c2)ccc1[N+](=O)[O-]	x	2.69µM	u	x	n	u
O=C(CN1C(=O)S/C(=C\C=C\c2ccccc2)C1=O)N1CCOCC1	x	4.8µM	n	x	n	n
COc1cccc(NC(=O)Nc2cccc(-c3cn4cccnc4n3)c2)c1	x	6.7µM	x	n	x	x
CCOC(=O)c1ccc(NC(=O)CCn2c(=O)c3cccn3c3ccccc32)cc1	x	n	x	x	x	x
Cc1ccc(C2NC(=O)c3c(sc4c3CCN(C)C4)N2)s1 (centres undefined)	n	12µM	u	n	n	u
COC(=O)Cn1c(C(=O)N2CCCC2)cc2c1C[C@H]1CN(C(=O)c3ccccc3)[C@@](Cc3ccccc3)(C(=O)OC)[C@@H]21	n	x	x	n	x	x
CCOc1ccc(Nc2ncnc3c2nc2n3CCCC2)cc1	x	15µM	x	x	x	x
O=C(c1ccc(F)cc1)n1nc(-c2cccnc2)nc1NCc1ccc(F)cc1	x	n	x	n	x	x
Cc1[nH]c2ccc(C(=O)N3CCCCC3)cc2c1C	n	19µM	3.2µM	13µM	u	3.2µM
COc1ccc(C2=Nn3c(nnc3-c3ccc(OC)cc3)SC2)cc1	n	n	n	u	u	n
Cc1cccc(NC(=O)c2cnc3n(c2=O)CCS3)c1	n	12µM	3.5µM	11µM	u	3.5µM
